From PubChem BioAssay (NCI)
Compounds without any hit were thinned out: in the full panel of roughly 83,000, 20% have a hit.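 Percent growth is the endpoint: 0 to 100 indicates growth inhibition (40 means 60% inhibition), 0 means no net growth, and negative values indicate cell death.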 Activity calls are given as the source filed them. How the source made its calls: active means growth percent below 10; inactive means the rest.

Experiments:
Experiment in all cases: NCI-60 one-dose screen, 48 h (100 = growth as untreated, 0 = no growth, -100 = all killed)
HCT-15 colon = settings: 10 µM
HT29 colon = settings: 10 µM
SNB-75 CNS = settings: 10 µM
SNB-19 CNS = settings: 10 µM
U251 CNS = settings: 10 µM
PC-3 prostate = settings: 10 µM
SK-MEL-5 melanoma = settings: 10 µM
UACC-62 melanoma = settings: 10 µM unless noted
LOX IMVI melanoma = settings: 10 µM
SK-MEL-28 melanoma = settings: 10 µM

Measured: growth

O=C(O)CCCCNC(=O)c1ccccc1
inactive: HCT-15 colon 102% | HT29 colon 101% | SNB-75 CNS 103% | SNB-19 CNS 108% | U251 CNS 98.5% | PC-3 prostate 100% | SK-MEL-5 melanoma 101% | UACC-62 melanoma 110% | LOX IMVI melanoma 91.8% | SK-MEL-28 melanoma 111%

Nc1nc(N)c(N=Nc2ccc(C(=O)O)cc2)c(N)n1
inactive: HCT-15 colon 109% | HT29 colon 105% | SNB-75 CNS 103% | SNB-19 CNS 95.1% | U251 CNS 103% | PC-3 prostate 101% | SK-MEL-5 melanoma 100% | UACC-62 melanoma 94.4% | LOX IMVI melanoma 101% | SK-MEL-28 melanoma 103%

COc1ccccc1NC(=O)c1cc2cc(Br)ccc2cc1O
active: HCT-15 colon 7.97% | U251 CNS 8.67% | PC-3 prostate -35.3% | SK-MEL-5 melanoma -74.6% | LOX IMVI melanoma 3.26%
inactive: HT29 colon 72.8% | SNB-75 CNS 12.4% | SNB-19 CNS 27.3% | UACC-62 melanoma 24.3% | SK-MEL-28 melanoma 34.6%

O=[N+]([O-])c1ccc(S(=O)(=O)NN=C2CCCCC2)cc1
inactive: HCT-15 colon 115% | HT29 colon 107% | SNB-75 CNS 87.8% | SNB-19 CNS 99.8% | U251 CNS 111% | PC-3 prostate 96.8% | SK-MEL-5 melanoma 105% | UACC-62 melanoma 117% | LOX IMVI melanoma 95% | SK-MEL-28 melanoma 110%

O=C(NC1CCCCC1)OCc1c(COC(=O)NC2CCCCC2)c(-c2ccc(Cl)c(Cl)c2)n2c1CCC2
active: UACC-62 melanoma 9.04%
inactive: HCT-15 colon 33.6% | HT29 colon 26.7% | SNB-75 CNS 15.7% | SNB-19 CNS 44.5% | U251 CNS 29.4% | PC-3 prostate 55.1% | SK-MEL-5 melanoma 41.6% | LOX IMVI melanoma 13.3% | SK-MEL-28 melanoma 75.6%

O=C(O)/C=C/c1ccc2c(c1)CCC2
inactive: HCT-15 colon 99.5% | HT29 colon 104% | SNB-75 CNS 100% | SNB-19 CNS 105% | U251 CNS 99.3% | PC-3 prostate 103% | SK-MEL-5 melanoma 105% | UACC-62 melanoma 103% | LOX IMVI melanoma 102% | SK-MEL-28 melanoma 104%

C[N+](C)=c1ccc2nc3c(cc(Nc4ccccc4)c4ccccc43)oc-2c1
inactive: HCT-15 colon 56.7% | HT29 colon 52.2% | SNB-75 CNS 86.7% | SNB-19 CNS 57.2% | U251 CNS 23.4% | PC-3 prostate 47.3% | SK-MEL-5 melanoma 46.3% | UACC-62 melanoma 44.8% | LOX IMVI melanoma 30.4% | SK-MEL-28 melanoma 23.5%

O=C1C=CC(=O)N1c1ccc(I)cc1Cl
inactive: HCT-15 colon 99.9% | HT29 colon 100% | SNB-75 CNS 103% | SNB-19 CNS 98.4% | U251 CNS 99.5% | PC-3 prostate 75.7% | SK-MEL-5 melanoma 102% | UACC-62 melanoma 104% | LOX IMVI melanoma 101% | SK-MEL-28 melanoma 107%

S=c1nn[nH]c2ccccc12
inactive: HCT-15 colon 103% | HT29 colon 112% | SNB-75 CNS 96.4% | SNB-19 CNS 95.9% | U251 CNS 103% | PC-3 prostate 98.1% | SK-MEL-5 melanoma 97.9% | UACC-62 melanoma 99.2% | LOX IMVI melanoma 93.6% | SK-MEL-28 melanoma 126%

C=CCOC(=O)C(=O)OCC=C
inactive: HCT-15 colon 100% | HT29 colon 101% | SNB-75 CNS 102% | SNB-19 CNS 94.7% | U251 CNS 106% | PC-3 prostate 97% | SK-MEL-5 melanoma 98.8% | UACC-62 melanoma 102% | LOX IMVI melanoma 111% | SK-MEL-28 melanoma 113%

Cc1cc(N)c(S(=O)(=O)O)c(N)c1
inactive: HCT-15 colon 105% | HT29 colon 111% | SNB-75 CNS 98.8% | SNB-19 CNS 90.7% | U251 CNS 98.7% | PC-3 prostate 85.4% | SK-MEL-5 melanoma 104% | UACC-62 melanoma 92.4% | LOX IMVI melanoma 94% | SK-MEL-28 melanoma 104%

CC(C)OC(=O)c1cc(NC(=S)OC(C)C)ccc1Cl
inactive: HCT-15 colon 87.8% | HT29 colon 70.5% | SNB-75 CNS 109% | SNB-19 CNS 92.3% | U251 CNS 96.6% | PC-3 prostate 83.3% | SK-MEL-5 melanoma 44% | UACC-62 melanoma 77.1% | LOX IMVI melanoma 93.4% | SK-MEL-28 melanoma 101%

Nc1ccccc1C(=O)Nc1ccc(Cl)cc1Cl
inactive: HCT-15 colon 101% | HT29 colon 93.2% | SNB-75 CNS 67.7% | SNB-19 CNS 96.1% | U251 CNS 102% | PC-3 prostate 78.8% | SK-MEL-5 melanoma 107% | UACC-62 melanoma 88.7% | LOX IMVI melanoma 87.9% | SK-MEL-28 melanoma 100%

c1ccc(Sc2ccccc2)cc1
inactive: HCT-15 colon 99.4% | HT29 colon 102% | SNB-75 CNS 99.7% | SNB-19 CNS 98.2% | U251 CNS 94.5% | PC-3 prostate 95.9% | SK-MEL-5 melanoma 104% | UACC-62 melanoma 101% | LOX IMVI melanoma 104% | SK-MEL-28 melanoma 107%

CCCCC(=O)c1ccc(OC)cc1
inactive: HCT-15 colon 91.3% | HT29 colon 107% | SNB-75 CNS 101% | SNB-19 CNS 104% | U251 CNS 97.9% | PC-3 prostate 110% | SK-MEL-5 melanoma 96.5% | UACC-62 melanoma 111% | LOX IMVI melanoma 102% | SK-MEL-28 melanoma 111%

c1cc[n+](C2c3ccccc3C([n+]3ccccc3)c3ccccc32)cc1 (stereo not given)
inactive: HCT-15 colon 103% | HT29 colon 73.4% | SNB-75 CNS 17.9% | SNB-19 CNS 26.7% | U251 CNS 21.5% | PC-3 prostate 58.4% | SK-MEL-5 melanoma 27.6% | UACC-62 melanoma 67.3% | LOX IMVI melanoma 76.1% | SK-MEL-28 melanoma 61.6%

COc1cc(C2NC(=O)C(C#N)=C(Nc3cccc(C)c3)S2)ccc1O (stereo not given)
inactive: HCT-15 colon 111% | HT29 colon 107% | SNB-75 CNS 89.6% | SNB-19 CNS 102% | U251 CNS 103% | PC-3 prostate 97.6% | SK-MEL-5 melanoma 101% | UACC-62 melanoma 97.8% | LOX IMVI melanoma 99.1% | SK-MEL-28 melanoma 103%

Nc1ccc(N)c([N+](=O)[O-])c1
inactive: HCT-15 colon 109% | HT29 colon 121% | SNB-75 CNS 102% | SNB-19 CNS 99.5% | U251 CNS 107% | PC-3 prostate 102% | SK-MEL-5 melanoma 95.2% | UACC-62 melanoma 98.5% | LOX IMVI melanoma 100% | SK-MEL-28 melanoma 115%

CCC/C=C(/C(C)=O)C(=O)OCC
inactive: HCT-15 colon 109% | HT29 colon 111% | SNB-75 CNS 89.2% | SNB-19 CNS 94.8% | U251 CNS 103% | PC-3 prostate 88.5% | SK-MEL-5 melanoma 112% | UACC-62 melanoma 95.1% | LOX IMVI melanoma 102% | SK-MEL-28 melanoma 122%

O=C1N(C[P+](c2ccccc2)(c2ccccc2)c2ccccc2)CCCN1C[P+](c1ccccc1)(c1ccccc1)c1ccccc1
inactive: HCT-15 colon 110% | HT29 colon 102% | SNB-75 CNS 88.4% | SNB-19 CNS 98.3% | U251 CNS 95.2% | PC-3 prostate 92.5% | SK-MEL-5 melanoma 106% | UACC-62 melanoma 94.7% | LOX IMVI melanoma 108% | SK-MEL-28 melanoma 102%

Cc1ccc(C(=O)N/N=C/c2ccc3c(c2)OCO3)cc1
inactive: HCT-15 colon 91.6% | HT29 colon 104% | SNB-75 CNS 95.8% | SNB-19 CNS 96.7% | U251 CNS 101% | PC-3 prostate 82.8% | SK-MEL-5 melanoma 100% | UACC-62 melanoma 76.3% | LOX IMVI melanoma 89.1% | SK-MEL-28 melanoma 107%

O=C(O)C(c1ccccc1)C(O)c1ccccc1 (stereo not given)
inactive: HCT-15 colon 102% | HT29 colon 96.5% | SNB-75 CNS 96.6% | SNB-19 CNS 103% | U251 CNS 91.9% | PC-3 prostate 92.6% | SK-MEL-5 melanoma 94% | UACC-62 melanoma 93.6% | LOX IMVI melanoma 102% | SK-MEL-28 melanoma 103%

c1ccc(Cc2ccccc2)cc1
inactive: HCT-15 colon 99% | HT29 colon 118% | SNB-75 CNS 98.9% | SNB-19 CNS 104% | U251 CNS 103% | PC-3 prostate 82.8% | SK-MEL-5 melanoma 116% | UACC-62 melanoma 103% | LOX IMVI melanoma 99.5% | SK-MEL-28 melanoma 112%

COC(=O)c1cccnc1
inactive: HCT-15 colon 103% | HT29 colon 101% | SNB-75 CNS 88.2% | SNB-19 CNS 95.3% | U251 CNS 99.4% | PC-3 prostate 95.2% | SK-MEL-5 melanoma 96.4% | UACC-62 melanoma 90.8% | LOX IMVI melanoma 95.6% | SK-MEL-28 melanoma 103%

O=S(=O)(O)c1ccc(Cl)c(Cl)c1
inactive: HCT-15 colon 107% | HT29 colon 109% | SNB-75 CNS 91.6% | SNB-19 CNS 101% | U251 CNS 105% | PC-3 prostate 94.1% | SK-MEL-5 melanoma 107% | UACC-62 melanoma 99% | LOX IMVI melanoma 91.8% | SK-MEL-28 melanoma 112%

CCOC(=O)Nc1nn[nH]n1
inactive: HCT-15 colon 91.7% | HT29 colon 110% | SNB-75 CNS 94.8% | SNB-19 CNS 99.5% | U251 CNS 115% | PC-3 prostate 96.8% | SK-MEL-5 melanoma 103% | UACC-62 melanoma 99.3% | LOX IMVI melanoma 92.9% | SK-MEL-28 melanoma 115%

COC(=O)Nc1nc2ccc(C(=O)c3cccs3)cc2[nH]1
inactive: HCT-15 colon 10.8% | SNB-75 CNS 32.8% | SNB-19 CNS 29.9% | U251 CNS 16.6% | PC-3 prostate 22.7% | UACC-62 melanoma 34.2% | LOX IMVI melanoma 28.4% | SK-MEL-28 melanoma 56.3%
active: HT29 colon 2.02% | SK-MEL-5 melanoma -21.1%

Cc1cc(C(O)(c2ccc(Nc3ccccc3)cc2)c2ccc(Nc3ccc(S(=O)(=O)O)cc3)cc2)ccc1N (stereo not given)
inactive: SNB-75 CNS 16.8% | SNB-19 CNS 19.7% | PC-3 prostate 12.1%
active: HCT-15 colon -54% | HT29 colon -78.4% | U251 CNS -59.4% | SK-MEL-5 melanoma -90.4% | UACC-62 melanoma -22.7% | LOX IMVI melanoma -65.9% | SK-MEL-28 melanoma -86.9%

CC(=O)c1cc2c(cc1F)C(C)(C)CCC2(C)C
inactive: HCT-15 colon 100% | HT29 colon 106% | SNB-75 CNS 84.8% | SNB-19 CNS 102% | U251 CNS 104% | PC-3 prostate 95.6% | SK-MEL-5 melanoma 102% | UACC-62 melanoma 97.1% | LOX IMVI melanoma 96% | SK-MEL-28 melanoma 107%

COc1ccc(-c2cc3c(nn2)-c2ccccc2C3=O)cc1
active: HT29 colon -24.8% | SNB-75 CNS -4.76% | U251 CNS -3.45% | SK-MEL-28 melanoma -49.3%
inactive: HCT-15 colon 36.7% | SNB-19 CNS 78.9% | PC-3 prostate 18% | SK-MEL-5 melanoma 85.3% | UACC-62 melanoma 84.7% | LOX IMVI melanoma 43.3%
